ERa SRC1 inh: ER-alpha (human) coactivator binding inhibition; inhibition, % at 25.6 µM; 86,000 tested, 1.7% active; AID 629; P03372; TR-FRET ER-alpha LBD / SRC-1 peptide, estradiol-bound; in the data active means inhibition above about 50%
Target sequence (P03372 whole entry, looked up, the tested form may be a part): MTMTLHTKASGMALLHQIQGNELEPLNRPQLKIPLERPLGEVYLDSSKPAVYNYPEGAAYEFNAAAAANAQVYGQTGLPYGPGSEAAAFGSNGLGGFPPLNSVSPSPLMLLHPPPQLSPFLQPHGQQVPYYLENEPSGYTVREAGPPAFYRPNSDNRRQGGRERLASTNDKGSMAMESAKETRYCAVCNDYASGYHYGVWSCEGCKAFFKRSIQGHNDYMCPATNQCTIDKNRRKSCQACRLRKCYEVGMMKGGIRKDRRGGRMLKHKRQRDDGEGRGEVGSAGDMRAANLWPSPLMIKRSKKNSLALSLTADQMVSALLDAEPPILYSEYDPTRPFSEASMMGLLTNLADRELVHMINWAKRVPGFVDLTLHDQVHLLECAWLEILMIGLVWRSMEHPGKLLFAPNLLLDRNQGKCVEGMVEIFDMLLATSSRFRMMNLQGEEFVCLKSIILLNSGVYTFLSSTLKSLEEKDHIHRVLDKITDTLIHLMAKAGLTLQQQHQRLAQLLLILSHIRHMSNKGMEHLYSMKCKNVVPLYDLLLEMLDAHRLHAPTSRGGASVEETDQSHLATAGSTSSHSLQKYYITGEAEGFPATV
Calb biofilm kill: kills Candida albicans biofilms | C. albicans biofilm + clotrimazole, Alamar Blue | inhibition, % at 6 µM | 85,000 tested, 0.14% active | AID 834;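 active means inhibition above 20%; inactive means inhibition below 20%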;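 further: preformed 24 hr biofilms exposed to compound for 48 hr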
ERb coact inh: ER-beta (human) coactivator binding inhibition; 86,000 tested, 1.3% active; inhibition, % at 25.6 µM; Q92731; AID 633; TR-FRET ER-beta LBD / SRC1-Cy5 peptide binding; receptor agonist-loaded with 1 µM estradiol;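 active means compounds whose percent inhibition of the receptor-coactivator binding signal exceeds about 50% in the single-dose screen, limit read from the data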
Smad3 FoxH1 inh: Smad3 (human) transcription factor binding inhibition. P84022. TR-FRET Smad3/Dy647-FoxH1 peptide binding, europium anti-His. inhibition, % at 25 µM. 88,000 tested, 0.29% active. AID 630;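 active means compounds that reduce the energy-transfer binding signal between the protein and its labelled peptide by more than half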
ERa SRC1 pot: ER-alpha (human) coactivator binding potentiation. coactivator binding (% of control), % at 25.6 µM. AID 639. 86,000 tested, 1.3% active. TR-FRET ERalpha-LBD/SRC-Cy5 coactivator binding, 2 h; 100 = basal binding, no effect; in the data active means activity above about 200%;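 further: binding measured in presence of low estradiol as agonist stimulus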
Large screens that a line does not name were inactive; [ ] = dose if it differs, or a comment. Most compounds without a hit are left out; they make up all but 3.6% or so of the library.

COc1ccc2nc(NC(=O)c3ccoc3C)sc2c1	none
O=C(Nc1ccc2c(c1)oc1ccccc12)c1ccc2c(c1)OCO2	none
CC(=O)[C@H]1[C@H](C#N)C[C@H]2[C@@H]3CC=C4C[C@@H](O)CC[C@]4(C)[C@H]3CC[C@@]21C	none
Cc1onc(-c2ccccc2)c1C(=O)Nc1nc(-c2cc(F)ccc2F)cs1	ERa SRC1 pot 208[fluorescence artefact?]
COc1ccc(NC2C=CS(=O)(=O)C2)c(OC)c1 (centres undefined)	Calb biofilm kill 23.7
C/C(N)=C(/C#N)C(=O)CSc1nnc(Nc2cccc(C)c2C)s1	ERa SRC1 inh 52.4[fluorescence artefact?], ERb coact inh 64.7
N#CCCC12CCCCC1=Nc1ccccc12 (centres undefined)	none
COc1ccc(-c2nnc(SCC(=O)c3cc(C)n(Cc4cccs4)c3C)o2)cc1	ERa SRC1 inh 52[fluorescence artefact?], ERa SRC1 pot 303
Cc1ccc(-c2cc(C(=O)NCc3ccco3)no2)cc1	none
O=C(NCc1ccco1)c1cc(-c2ccc3c(c2)OCO3)on1	ERa SRC1 pot 261[fluorescence artefact?]
O=C(NCC1CCCO1)c1ccc(COCC(F)(F)C(F)F)cc1 (centres undefined)	none
Cc1cc(=O)[nH]c2cc3oc4ccccc4c3cc12	none (no result: ERa SRC1 inh, Calb biofilm kill, ERb coact inh, ERa SRC1 pot)
O=C(C1Cc2ccccc2CN1S(=O)(=O)c1ccc(F)cc1)N1CCCCCC1 (centres undefined)	Smad3 FoxH1 inh 77[fluorescence artefact?]
Cc1cc(C)c2c(n1)nn1c(N3CCN(c4ccccc4C)CC3)cc(C)nc21	ERa SRC1 pot 402[fluorescence artefact?]
CC1CCC2(CC1)N=C(N)Nc1nc3ccccc3n12 (centres undefined)	ERa SRC1 inh 63[fluorescence artefact?]
O=C(CSc1nnnn1-c1cccc2c1CCCC2)NC1CCCC1	none
Clc1ccc(-c2nc3nc4ccccc4nc3n2Cc2ccco2)cc1	none
O=C(NC1CCCC1)c1ccc2nc(-c3ccco3)c(-c3ccco3)nc2c1	ERa SRC1 inh 93.6[fluorescence artefact?], ERb coact inh 93.0[fluorescence artefact?]
Cc1cc(-c2nsc(=O)o2)c(S(C)(=O)=O)s1	none
CCn1c(COc2ccccc2)nnc1SCC(=O)C(C)(C)C	Smad3 FoxH1 inh 58.7[fluorescence artefact?]
CCCCSc1nc2c(cc1C#N)CCC2	none
O=C(CCCCC(=O)N1CCN(c2ccccc2)CC1)N1CCN(c2ccccc2)CC1	none
CC1(C)N=C(N)N=C(N)N1CCCCc1ccccc1	none (no result: ERa SRC1 inh, Calb biofilm kill, ERb coact inh, ERa SRC1 pot)
O=C(NCc1ccco1)c1ccc(Cn2c(=O)c3ccccc3n(Cc3cccc(Cl)c3)c2=O)cc1	ERa SRC1 inh 66.6[fluorescence artefact?]
CN(C)CCn1c(C(=O)Nc2ccccc2)cc2ccccc21	none
COC(=O)c1ccc2c(c1)N(Cc1nc(-c3ccc(Cl)cc3)oc1C)C(=O)C1CCCN21 (centres undefined)	none
Cc1onc(-c2c(F)cccc2Cl)c1C(=O)Nc1nnc(-c2ccccc2)s1	none
O=C(CSc1ccc2nnc(-c3ccccn3)n2n1)N1CCOCC1	Calb biofilm kill 46.2
O=C(Nc1cccnc1)c1cccnc1	none
NC(=O)c1cccc2c1C(=O)N(C1CCCCC1)C2	ERa SRC1 inh 53[fluorescence artefact?], ERb coact inh 53
O=C(CSc1nn(-c2ccc(F)cc2)c(=S)s1)NC(=O)NCc1ccco1	ERa SRC1 inh 67.0[fluorescence artefact?]
CCCc1cc(N2CCN(c3ccccn3)CC2)n2nc(C)c(-c3ccccc3)c2n1	ERa SRC1 pot 242[fluorescence artefact?]
Cc1cc(NC(=O)CSc2nc(C(C)C)nc3sc(C)c(C)c23)no1	none
CCOc1ccccc1N1CCN(S(=O)(=O)c2ccc3c4c(cccc24)C(=O)N3)CC1	ERb coact inh 56[fluorescence artefact?]
CC1=C(C(=O)c2ccccc2)C(c2cn(-c3ccccc3)nc2-c2ccc(Cl)cc2)NC(=S)N1 (centres undefined)	ERa SRC1 pot 282[fluorescence artefact?]
Cc1ccccc1NC(=O)c1cccc2nccnc12	none
CCN(CC)c1ccc(-c2nn3c(-c4ccccc4OC)nnc3s2)cc1	ERa SRC1 pot 366.0
CC1(C)CC(=O)C2=C(C1)OC(N)=C(C#N)C2Cc1ccccc1 (centres undefined)	none
CCOC(=O)C1C(=O)NC(SCC(=O)OC)=C(C#N)C1c1ccccc1OCC (centres undefined)	none
COC(=O)c1sc(NC(=O)CSc2nc3cccnc3n2C2CCCCC2)nc1C	ERa SRC1 inh 72[fluorescence artefact?], ERb coact inh 61[fluorescence artefact?]
COc1ccc(Cl)cc1NC(=S)NCc1ccco1	none
O=C(Nc1ccc2nn(-c3ccccc3)nc2c1)c1ccc(Br)o1	ERa SRC1 inh 55.6, ERa SRC1 pot 206.6
CCS(=O)(=O)N1Cc2ccccc2CC1C(=O)N1CCN(c2ccccc2)CC1 (centres undefined)	ERa SRC1 pot 223[fluorescence artefact?] (no result: Calb biofilm kill)
C[C@]12CC[C@@H]3c4ccc(OC(=O)c5ccccc5)cc4CC[C@H]3[C@@H]1CC[C@@H]2O	ERa SRC1 pot 298.5
COc1ccc(C)cc1NC(=O)c1cnc2scc(C)n2c1=O	ERa SRC1 pot 216[fluorescence artefact?]
